This passage reports Kinases covered results from PMC7826789 (International Journal of Molecular Sciences, 2021).

In the case of `Cc1ccc(CNC(=O)N2CCC[C@]3(CCN(Cc4ccc(Cl)c(Cl)c4)C3)C2)cc1` [GSK2850163], the Kinases covered entry in the experiment on ERN1 is “ERN1”.

For the molecule `CCCNC(=O)c1ccc(Nc2ncc(C(F)(F)F)c(Nc3ccccc3C(C)=O)n2)c(Br)c1` [BI00801818], the Kinases covered entry in the experiment on FAK was “FAK”.

`CCc1cc(Nc2nccc(-c3c(-c4ccc(OC)c(C(=O)Nc5c(F)cccc5F)c4)nc4ccccn34)n2)c(OC)cc1N1CCC(N2CCN(S(C)(=O)=O)CC2)CC1` [GSK1904529]: the Kinases covered result is given as “FER” with FER and “FRK” with FRK.

Regarding `CNC(=O)c1c(F)cccc1Nc1nc(Nc2cc3c(cc2OC)CCN3C(=O)CN(C)C)nc2[nH]ccc12` [GSK1838705], the Kinases covered result with FER is reported as “FER”.

Take `COc1cc(OC)cc(-c2cc3cnc(N)nc3nc2NC(=O)NC(C)(C)C)c1` [PFE-PKIS 3]: the Kinases covered result in the experiment on FGFR1 is on record as “FGFR1”.

Take `Cn1ccc2ncnc(Oc3ccc(NC(=O)Nc4ccccc4)cc3)c21` [TPKI-69]: the Kinases covered entry in the experiment on FLT3 is reported as “FLT3”.

Consider `COc1cc2c(cc1OC)C(=C(Nc1ccccc1)c1cccc(CN)c1)C(=O)N2` [BIBF0846CL], for which the Kinases covered entry in the experiment on FLT3 is given as “FLT3”.

As to `COc1cc(N2CCN(C)CC2)ccc1Nc1ncc2c(n1)N(C)c1ccccc1C(=O)N2` [XMD8-87], in the experiment on FRK, the Kinases covered entry was “FRK”.

Regarding `c1ccc(-c2cc3ccncc3cc2OC2CCNCC2)cc1` [GSK1122999], the Kinases covered entry in the experiment with GSG2 is “GSG2”.
